Sampled rows, rich in hits. Any-hit rate of the full collection: about 4%.
p53null 32C tox: selectivity test: cytotoxicity in p53 null cells, permissive temperature; Potency, µM (titrated, usually from 46.1 µM), for the others: at the highest dose activity change, negative = cytotoxicity, actives largely listed as cytotoxic; 0.62% of 55,000 active; H1299-neo p53 null cells, ATP luminescence, 24 h, 32C;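 note: potency is the fitted concentration of half-maximal effect; 0% = DMSO only and -100% = full killing by 100 µM tamoxifen; nearly all actives have a fitted effect of over 55% in size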
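H1299-neo (p53 null) cells, 600/well, treated 24 h at 32C with compound up to 46 uM; ATPlite luminescence viability, normalized to DMSO and 100 uM tamoxifen; AC50 by Hill fit.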
NTMT1 inh: inhibitors of human N-terminal methyltransferase NTMT1 | NTMT1 MTase-Glo SAH luminescence, purified enzyme | Potency, µM (titrated, usually from 114 µM), inactives show top-dose activity change, negative = inhibition, hits mostly inhibitors | 2.5% of 59,000 active | AID 1645870;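 note: potency is the fitted concentration of half-maximal effect; plate controls were DMSO vehicle for no effect and no enzyme for full effect; nearly all actives have a fitted effect of over 65% in size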
p53null 39C kill: selectivity test: cytotoxicity in p53 null cells, nonpermissive temperature; H1299 p53-null (neo) cells, 39C, ATPlite viability, 24 h; Potency, µM (highest dose often 46.1 µM), for the others: at the top dose activity, negative = cell killing, actives largely listed as cytotoxic; 0.97% of 55,000 active; AID 904;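 note: potency is the fitted concentration of half-maximal effect; 0% = DMSO only and -100% = full killing by 100 µM tamoxifen; nearly all actives have a fitted effect of over 50% in size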
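ATP-luminescence viability readout (ATPlite, 20 min RT) after 24 hr compound treatment at 39C of H1299-neo or H1299-p53A138V cells; titration up to 46 uM; normalized to DMSO and 100 uM tamoxifen; Hill-fit AC50.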
GALC G270D up: raises human GALC G270D mutant activity in cells. 0.1% of 45,000 active. P54803. AID 1159614. 145M-Twi-hGALC-G270D cells (Twitcher mouse brain line with human GALC G270D), HMU-beta-Gal fluorescence, 48 h. Potency, µM (doses to about 57.5 µM), usual class: activators; note: potency is the fitted concentration of half-maximal effect; 0% is about no effect; nearly all actives have a fitted effect of over 65% in size
Target sequence (P54803 whole entry G286D): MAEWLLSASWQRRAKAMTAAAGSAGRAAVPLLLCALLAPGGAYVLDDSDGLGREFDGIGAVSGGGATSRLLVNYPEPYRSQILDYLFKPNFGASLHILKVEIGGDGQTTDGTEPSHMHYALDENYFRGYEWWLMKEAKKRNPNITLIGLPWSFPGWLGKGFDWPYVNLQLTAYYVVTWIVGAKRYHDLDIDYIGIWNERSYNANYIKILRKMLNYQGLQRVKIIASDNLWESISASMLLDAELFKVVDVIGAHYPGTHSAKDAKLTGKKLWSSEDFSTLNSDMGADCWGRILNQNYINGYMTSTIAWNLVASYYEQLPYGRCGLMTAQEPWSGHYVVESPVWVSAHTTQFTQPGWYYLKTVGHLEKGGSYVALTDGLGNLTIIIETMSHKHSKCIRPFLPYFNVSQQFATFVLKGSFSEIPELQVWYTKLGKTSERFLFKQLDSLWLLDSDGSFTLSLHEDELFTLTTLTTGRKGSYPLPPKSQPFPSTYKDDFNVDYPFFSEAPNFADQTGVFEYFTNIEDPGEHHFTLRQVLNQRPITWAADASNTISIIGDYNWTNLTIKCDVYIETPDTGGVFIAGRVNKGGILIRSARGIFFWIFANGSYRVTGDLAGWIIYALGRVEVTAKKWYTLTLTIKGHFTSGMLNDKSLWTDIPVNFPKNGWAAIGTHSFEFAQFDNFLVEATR
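Mutant human GALC (G270D), stably expressed in a Twitcher mouse brain cell line lacking endogenous GALC, is measured in live-treated cells via 6-hexadecanoylamino-4-methylumbelliferyl-β-galactoside hydrolysis (0.1 mM final, pH 5.2) with fluorescent detection.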
SKOV3 invasion: ovarian cancer metastasis inhibition, 3D TME model. SKOV3ip1-GFP adhesion/invasion on 3D omental model, fluorescence. Potency, µM (series often up to 45.8 µM), for inactives: top-dose activity change, negative = inhibition, usual class: inhibitors. 0.1% of 46,000 active;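 note: potency is the fitted concentration of half-maximal effect; plate controls were DMSO wells for no effect and tomatine positive control wells for full effect; nearly all actives have a fitted effect of over 65% in size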
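qHTS, 4-pt dose (0.36-46 umol/L); SKOV3ip1-GFP, 1,200 cells/well, no FBS; primary omental fibroblast/mesothelial co-culture 48 h pre-grown; 2 h RT + 16 h 37 C; PBS wash, 4% PFA; GFP count 488/509 nm.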
DRV1 agonist: agonists of human resolvin D1 receptor DRV1 (GPR32) | O75388 | CHO-K1 GPR32 beta-arrestin PathHunter luminescence, 90 min; zero percent set by DMSO-only wells | activation, % at 76.9 µM | 2.5% of 48,000 active | AID 1346428;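 active = activation of at least 60% and not above a set upper limit, about 1 call in 100 departs from these limits; inconclusive = activation of 40% to 60%, or above that upper limit; inactive = activation under 40%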; note: 0% is about no effect
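Readings come from a cell-based beta-arrestin complementation format: CHO-K1 GPR32 stable cells (2,500/well) treated 90 min with compounds, then beta-Gal substrate added for 1 h before chemiluminescence imaging.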
An asterisk follows results filed as active; i = inactive; ? = inconclusive; · = no result shown; ! = not confirmed by another sample; [ ] = remark or other dose. Unless noted, calls come from the whole dose curve; as a rule, active = well fitted curve in the direction sought with a large enough effect; inconclusive = small, poorly fitted or top-dose-only effect, or another doubt; inactive = no such curve, though single readings can be large; an effect the other way counts as inactive or inconclusive.

SMILES	p53null 32C tox	NTMT1 inh	p53null 39C kill	GALC G270D up	SKOV3 invasion	DRV1 agonist
COc1ccc(C(=O)NCC(c2cccs2)S(=O)(=O)c2ccc(C)cc2)cc1 (stereo unspecified)	5%	-5%	-1%	i	-1%	10
COc1ccc(CCN2CCC(Nc3nc4ccccc4n3Cc3ccc(F)cc3)CC2)cc1	·	?	·	i	·	95*
Cc1ccc(N[S+](=O)([O-])c2cc3c(cc2Cl)CCC(=O)N3)cc1Br	·	6%	·	·	·	·
Cc1csc(CNc2ncnc3ccc(-c4ccoc4)cc23)c1	·	-11%	·	·	·	·
O=C(CSc1nc2c(c(=O)[nH]1)CCC2)Nc1cc(C(F)(F)F)ccc1Cl	1%	2%	43%	i	2%	83*
Cc1ccc(CN2C(=O)C(O)(c3c[nH]c4ccccc34)c3cc(Cl)ccc32)cc1 (stereo unspecified)	?	1%	34%	i	?	87*
Cc1cc(=O)c2c(O)c3c(O)cc(=O)c4c3c3c(cc(O)c1c23)C(C)(C)C=4O	·	3.5µM*!	·	i	-3%	12
O=C(CN1C(=O)C2(SCC(=O)N2c2ccccc2)c2ccccc21)NCc1ccccc1 (stereo unspecified)	-3%	89µM*	17%	i	1%	-2
C=C1C(OC(C)=O)C(=O)C2C(C)(C)C(O)CCC2(C)C1CC(OC(C)=O)/C(C)=C/COC(C)=O (stereo unspecified)	·	19%[29.8 µM]	·	·	·	·
CCCN1C[C@H](CSC)C[C@@H]2c3cccc4[nH]cc(c34)C[C@H]21	·	-1%[57.5 µM]	·	i	·	79*!
COc1cc(OC)cc(C(=O)Nc2ccc3nc4n(c(=O)c3c2)CCCCC4)c1	?	45µM*	?	i	-4%	-9
COc1ccc(Cn2ccc3nc(C)c(C(=O)NCc4ccc(F)cc4)cc3c2=O)cc1	4%	-2%	?	i	?	63*
C[C@@H](CN(C)C)CN1c2ccccc2Sc2ccccc21	·	10%[57.5 µM]	·	i	·	?
COc1cccc(C2=CC(c3ccccc3F)n3ncc(C(=O)Nc4ccc(F)cc4)c3N2)c1 (stereo unspecified)	19%	22µM*	23%	i	?	71*
Cc1ccc(CCNC(=O)c2cc3c(s2)-c2ccccc2OC3)cc1	-5%	-17%	-26%	i	?	9
O=C1NC(=O)C(c2ccccc2[N+](=O)[O-])=C1Nc1ccc(O)c(Cl)c1	·	45µM*!	·	·	6%	-9
CN(C)c1ccc(C(CNS(=O)(=O)c2ccc(F)cc2)N2CCCC2)cc1 (stereo unspecified)	?	89µM*	5%	i	?	-9
Cc1cccc(OCC(=O)Nc2ccc3oc(-c4ccccc4F)nc3c2)c1	-8%	17%	-22%	i	-6%	121*
Cc1ccccc1C(=O)N1CCc2cc(-c3ccnc(NC(=O)Cc4ccccc4)n3)ccc21	·	0%	·	·	·	·
CCOc1ccc2nc(N3CCN(C(=O)CS(=O)(=O)c4ccc(F)cc4)CC3)sc2c1	10µM*	0%	?	i	-9%	44
COc1ccc(OC)c(NC(=O)CSc2c3c(nc4ccccc24)CCCC3)c1	21%	-14%	98%	i	?	-25
Cc1cccc(NC(=O)Cn2c(=O)oc3cc(S(=O)(=O)NC4CCCC4)ccc32)c1	-3%	8%	-16%	i	-3%	16
C/C(=C/CO)CC[C@@H]1[C@@]2(C)CCC[C@](C)(C(=O)O)C2CC[C@@]1(C)O (stereo partly specified)	·	19%[29.8 µM]	·	·	·	·
Cn1ccc2c(OCC(=O)NCc3ccc(F)cc3)cccc2c1=O	-7%	-7%	32%	i	i	68*
COc1cc(/C=C2\C(=O)Nc3ccccc32)ccc1O	·	79µM*	·	·	·	·
SMILES	p53null 32C tox	NTMT1 inh	p53null 39C kill	GALC G270D up	SKOV3 invasion	DRV1 agonist
Cc1ccc(NS(=O)(=O)c2cc(Br)cc3c2N(C(=O)C2CC2)CC3)cc1C	20%	1%	-8%	i	i	31
Cc1ccc(NC(=O)Nc2ccc3snnc3c2)cc1C	0%	0%	-22%	i	-6%	66*
COC(=O)c1c(NC(=O)CCCOc2ccc(C)cc2)sc2c1C(C(=O)OC)CC2 (stereo unspecified)	11%	18µM*	21%	i	-4%	-14
Cc1ccc(S(=O)(=O)Nc2ccc(C)cc2C(=O)Nc2nc(-c3ccccc3)cs2)cc1	·	-6%	·	·	·	·
COc1ccc(Cl)cc1N(C)C(=O)C(=O)Nc1ccc2nc3n(c(=O)c2c1)CCCCC3	5%	0%	-19%	i	1%	80*
CCc1cccc(NC(=O)c2oc3ccc4c(c3c2C)C(=O)CC(C)(C)O4)c1	5µM*	-4%	5µM*	i	5%	-5
O=C(Cc1csc2ccccc12)NCc1ccc(F)cc1	-7%	5%	-8%	i	-4%	-19
CC(C)C[C@@H]1NC(=O)[C@@H](C(C)C)NC(=O)[C@@H]2CCCN2C(=O)[C@@H](CC(=O)O)NC(=O)[C@@H](Cc2c[nH]c3ccccc23)NC1=O	·	10%	·	·	·	·
CN(C)c1cccc(-c2c3c(=O)n(-c4ccccc4Cl)[nH]c3cc(=O)n2C)c1	·	-25%[57.5 µM]	·	·	·	·
Cc1cccc(NC(=O)Cn2c(=O)oc3cc(S(=O)(=O)NCc4ccccc4)ccc32)c1	?	2%	-7%	i	3%	65*
CCCCC1CCC(CCCC(C)CCC(=O)O)CC1 (stereo unspecified)	0%	45µM*	18%	i	8%	-7
CC(C)(C)NC(=O)N1CCC(C(=O)Nc2ccc([S+](=O)([O-])Nc3nccs3)cc2)CC1	·	7%	·	·	·	·
CC(O)/C=C/C1(O)C(C)C(O)C(O[C@@H]2O[C@H](CO)[C@@H](O)[C@H](O)[C@H]2O)CC1(C)C (stereo partly specified)	·	0%[29.8 µM]	·	·	·	·
Oc1ccc(CCNCCCCCCNCCc2ccccc2)cc1O	·	?	·	i	·	-4
Oc1ccc(CNc2cc(Br)ccn2)c2cccnc12	·	0%	·	·	·	·
CC(C)C1C(OC(=O)/C=C/c2ccccc2)CC2(C)OC2CCC2(C)OC2C1O (stereo unspecified)	·	7%[29.8 µM]	·	·	·	·
CC(C(=O)NCc1cccc(Br)c1)n1ncn2cccc2c1=O (stereo unspecified)	?	?	13µM*	i	-11%	-19
O=C1c2ccccc2-[n+]2ccc3c([nH]c4ccccc43)c21	·	45µM*	·	·	2.3µM*	·
O=C1Nc2cc(Cl)ccc2Oc2ccccc21	·	23%[57.5 µM]	·	i	·	3
